# Measured values published in PubChem BioAssay (Tox21).
# Where “and” joins values, the source holds several entries; their conditions need not be identical. Identical values can stand only once. A number with no mark means an inactive call. Inconclusive results are not listed. A call without a number means that no potency is given here. Calls of active or inactive are those of the source. Unless noted, the call rests on the fitted dose curve; in most records, active means well fitted curve in the direction sought with a large enough effect in the repeat runs; inconclusive means weak or mixed curves; inactive means no such curve, though single readings can be large; an effect the other way counts as inactive or inconclusive.
# Assays:
# [1] = qHTS assay to identify small molecule antagonists of the glucocorticoid receptor (GR) signaling pathway - cell viability counter screen (AID 720693); further: nearly all actives have a fitted effect of over 55% in size
# [2] = qHTS assay for identifying genotoxic compounds that show differential cytotoxicity against isogenic chicken DT40 cell lines with known DNA damage response pathways - Rad54/Ku70 mutant cell line (AID 743015); further: nearly all actives have a fitted effect of over 60% in size; further: potency means the concentration at half of the fitted maximal effect
# [3] = qHTS assay to identify small molecule antagonists of the androgen receptor (AR) signaling pathway - cell viability counter screen (AID 743033; further: nearly all actives have a fitted effect of over 45% in size; further: potency means the concentration at half of the fitted maximal effect)
# [4] = target: Androgen receptor (Homo sapiens) (UniProt P10275); test: qHTS assay to identify small molecule antagonists of the androgen receptor (AR) signaling pathway (AID 743035; active means well fitted inhibition curve with a large enough effect in the signal ratio in the repeat runs, not every such curve was filed as active; the % refers to the signal ratio; further: potency means the concentration at half of the fitted maximal effect)
# Outline: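 Reporter HEK293 cells were exposed to compounds and R1881 overnight (16 h, 37C); beta-lactamase activity was then quantified by FRET fluorescence.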
# [5] = target: Androgen receptor (Homo sapiens) (UniProt P10275); test: qHTS assay to identify small molecule agonists of the androgen receptor (AR) signaling pathway (AID 743036; active means well fitted activation curve with a large enough effect in the signal ratio in the repeat runs, with a control signal flat, not every such curve was filed as active; the % refers to the signal ratio)
# Outline: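 AR-UAS-bla HEK293 cells, plated 4 h before dosing, were treated with compound for 16 h at 37C. beta-Lactamase reporter read after 2 h with LiveBLAzer B/G FRET substrate at room temperature.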
# [6] = target: Androgen receptor (Homo sapiens) (UniProt P10275); test: qHTS assay to identify small molecule agonists of the androgen receptor (AR) signaling pathway using the MDA cell line (AID 743040; further: nearly all actives have a fitted effect of over 20% in size; further: potency means the concentration at half of the fitted maximal effect); conditions: MDA-kb2 AR-luc cells, MMTV luciferase, 16 h; activity change: at 70.3 µM (top of the series), hits give high values
# Outline: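 Stable MMTV-luciferase reporter in MDA-kb2 cells; note the promoter carries GR as well as AR response elements. 16 h compound treatment, 37C, 0% CO2; ONE-Glo luminescence endpoint.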
# [7] = qHTS assay to identify small molecule antagonists of the androgen receptor (AR) signaling pathway using the MDA cell line - cell viability counter screen (AID 743041; further: nearly all actives have a fitted effect of over 45% in size; further: potency means the concentration at half of the fitted maximal effect)
# Outline: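 Using the breast carcinoma line MDA-kb2 AR-luc, test chemicals were co-incubated with R1881 for 16 h; CellTiter-Fluor reagent, added at 15.5 h, provided a fluorescence measure of live cells.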
# [8] = target: Androgen receptor (Homo sapiens) (UniProt P10275); test: qHTS assay to identify small molecule antagonists of the androgen receptor (AR) signaling pathway using the MDA cell line (AID 743042; further: nearly all actives have a fitted effect of over 55% in size)
# Outline: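 Antagonist mode: compounds plus R1881 agonist added to MDA-kb2 AR-luc cells, incubated 16 h at 37C. Luciferase reporter luminescence quantified, with multiplexed CellTiter-Fluor readout for cell viability.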
# [9] = qHTS assay for identifying genotoxic compounds that show differential cytotoxicity against isogenic chicken DT40 cell lines with known DNA damage response pathways - Rev3 mutant cell line (AID 743014); further: nearly all actives have a fitted effect of over 55% in size; further: potency means the concentration at half of the fitted maximal effect
# [10] = qHTS assay for identifying genotoxic compounds that show differential cytotoxicity against isogenic chicken DT40 cell lines with known DNA damage response pathways - wild type cell line (AID 743012); further: nearly all actives have a fitted effect of over 60% in size; further: potency means the concentration at half of the fitted maximal effect
# Outline: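 Viability of DNA repair-proficient chicken DT40 cells was assessed by CellTiter-Glo luminescence following 40 h compound exposure at 37 C/5% CO2.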
# Chain of Androgen receptor (Homo sapiens) (P10275 whole entry, looked up): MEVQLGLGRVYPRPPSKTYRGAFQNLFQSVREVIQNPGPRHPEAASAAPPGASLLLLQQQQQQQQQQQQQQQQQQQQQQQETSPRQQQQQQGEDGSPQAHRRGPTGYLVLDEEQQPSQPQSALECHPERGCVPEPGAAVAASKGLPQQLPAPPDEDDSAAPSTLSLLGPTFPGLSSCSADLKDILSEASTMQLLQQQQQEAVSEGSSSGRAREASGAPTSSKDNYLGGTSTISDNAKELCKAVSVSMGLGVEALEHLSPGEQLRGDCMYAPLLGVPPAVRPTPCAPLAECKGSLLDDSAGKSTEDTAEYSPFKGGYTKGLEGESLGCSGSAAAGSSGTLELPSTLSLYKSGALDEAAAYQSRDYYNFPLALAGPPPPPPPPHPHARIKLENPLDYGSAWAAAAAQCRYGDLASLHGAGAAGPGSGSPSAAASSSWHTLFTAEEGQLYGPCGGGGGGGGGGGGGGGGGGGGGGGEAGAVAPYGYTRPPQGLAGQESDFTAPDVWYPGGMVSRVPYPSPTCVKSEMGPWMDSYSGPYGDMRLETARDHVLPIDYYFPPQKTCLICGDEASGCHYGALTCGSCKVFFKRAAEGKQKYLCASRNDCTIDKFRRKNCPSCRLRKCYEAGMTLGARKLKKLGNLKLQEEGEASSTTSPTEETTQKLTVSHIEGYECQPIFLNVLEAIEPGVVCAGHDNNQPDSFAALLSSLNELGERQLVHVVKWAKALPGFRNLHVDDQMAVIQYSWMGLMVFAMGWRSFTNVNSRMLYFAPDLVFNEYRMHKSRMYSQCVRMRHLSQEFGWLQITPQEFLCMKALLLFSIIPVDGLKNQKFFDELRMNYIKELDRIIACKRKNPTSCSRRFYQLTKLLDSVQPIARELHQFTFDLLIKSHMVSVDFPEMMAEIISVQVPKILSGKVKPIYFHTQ
smiles,measurement,setting,value
COC(=O)C1(O)c2ccccc2-c2ccccc21,Potency,[1],inactive
same,Potency,[2],inactive
same,Potency,[3],inactive
same,Potency,[4],inactive
same,Potency,[5],inactive
same,Potency,[6],inactive
same,Potency,[7],inactive
same,Potency,[8],inactive
Cc1nc2ccccc2c(=O)n1-c1ccccc1Cl,Potency,[1],inactive
same,Potency,[9],59.8 µM (active)
same,Potency,[3],inactive
same,Potency,[7],inactive
O=S(=O)(c1ccccc1)c1ccccc1,Potency,[1],inactive
same,Potency,[9],inactive
same,Potency,[2],inactive
same,Potency,[3],inactive
same,Potency,[7],inactive
C[C@H]1[C@@H]2Cc3ccc(O)cc3[C@@]1(C)CCN2C,Potency,[1],inactive
same,Potency,[3],inactive
CC(C)C1(C)N=C(c2ncccc2C(=O)O)NC1=O (stereo unspecified),Potency,[1],inactive
same,Potency,[2],inactive
same,Potency,[3],inactive
same,Potency,[7],inactive
CCCCCCCCCCCCN(C)C,Potency,[10],inactive
same,Potency,[9],inactive
same,Potency,[2],inactive
same,Potency,[7],inactive
CC(C)(C)NCC(O)c1cc(Cl)c(N)c(C(F)(F)F)c1 (stereo unspecified),Potency,[1],inactive
same,Potency,[2],inactive
same,Potency,[3],inactive
same,Potency,[4],inactive
same,Potency,[5],inactive
same,Potency,[6],inactive
same,Potency,[7],inactive
same,Potency,[8],inactive
CCCC1CCCCN1 (stereo unspecified),Potency,[1],inactive
same,Potency,[9],inactive
same,Potency,[2],inactive
same,Potency,[7],inactive
CCOP(=S)(OCC)Oc1ccc(S(C)=O)cc1 (stereo unspecified),Potency,[1],inactive
same,Potency,[3],inactive
same,Potency,[7],inactive
CC[N+]1(CCOC(=O)C(O)(c2ccccc2)c2ccccc2)CCCCC1,Potency,[1],inactive
same,Potency,[2],inactive
same,Potency,[3],inactive
same,Potency,[7],inactive
Cc1cccc(C)c1NC1=NCCCS1,Potency,[1],inactive
same,Potency,[9],inactive
same,Potency,[7],inactive
O=[N+]([O-])/C=C/c1ccccc1,Potency,[7],inactive
CC(=O)OC(c1ccccc1)C(Cl)(Cl)Cl (stereo unspecified),Potency,[1],inactive
same,Potency,[9],inactive
same,Potency,[7],inactive
CC(C)(C)N(NC(=O)c1ccc(Cl)cc1)C(=O)c1ccccc1,Potency,[1],inactive
same,Potency,[2],43 µM (active)
same,Potency,[3],inactive
same,Potency,[5],inactive
same,Potency,[6],inactive
same,Potency,[7],inactive
same,Potency,[8],inactive
C[C@@H]1C[C@@H]([C@H](O)CC2CC(=O)NC(=O)C2)C(=O)[C@@H](C)C1,Potency,[1],inactive
same,Potency,[9],119 nM (active) and 60.8 nM (active)
same,Potency,[2],133 nM (active) and 121 nM (active)
same,Potency,[3],379 nM (active) and 97.2 nM (active)
same,Potency,[7],inactive
CC(=O)NNc1ccccc1,Potency,[10],1.52 µM (active)
same,Potency,[9],2.15 µM (active)
same,Potency,[2],1.71 µM (active)
same,Potency,[4],inactive
same,Potency,[5],inactive
same,Potency,[6],inactive
same,Potency,[7],inactive
same,Potency,[8],inactive
CN1C(=O)CN=C(c2ccccc2)c2cc([N+](=O)[O-])ccc21,Potency,[1],inactive
same,Potency,[9],inactive
same,Potency,[3],inactive
same,Potency,[5],inactive
same,Potency,[6],1.88 µM (active)
same,Potency,[7],inactive
same,Potency,[8],inactive
COc1cc(C[C@@H](C)N)c(OC)cc1Br,Potency,[1],inactive
same,Potency,[3],inactive
same,Potency,[7],inactive
O=P(OCC(Br)CBr)(OCC(Br)CBr)OCC(Br)CBr (stereo unspecified),Potency,[10],41.1 µM (active)
same,Potency,[9],55.2 µM (active) and 20.6 µM (active)
same,Potency,[2],25.9 µM (active)
same,Potency,[4],14 µM (active)
same,Potency,[5],inactive
same,Potency,[6],inactive
same,Potency,[7],inactive
O=C(O)CCCOc1ccc(Cl)cc1Cl,Potency,[1],inactive
same,Potency,[3],inactive
same,Potency,[6],inactive
same,Potency,[7],inactive
same,Potency,[8],inactive
CCCC[N+]1(C)[C@@H]2CC(OC(=O)[C@H](CO)c3ccccc3)C[C@H]1[C@@H]1O[C@@H]12 (stereo partly specified),Potency,[1],inactive
same,Potency,[9],inactive
same,Potency,[2],inactive
same,Potency,[7],inactive
C=CC(C)(CCC=C(C)C)OC(=O)c1ccccc1N (stereo unspecified),Potency,[1],inactive
same,Potency,[3],inactive
same,Potency,[7],inactive
CCCC[N+](CCCC)(CCCC)CCCC,Potency,[1],inactive
same,Potency,[9],3.85 µM (active)
same,Potency,[2],2.43 µM (active)
same,Potency,[3],inactive
same,Potency,[7],inactive
Nc1ccc2c(c1)Cc1ccccc1-2,Potency,[1],inactive
same,Potency,[3],inactive
CCSCc1ccccc1OC(=O)NC,Potency,[1],inactive
same,Potency,[2],inactive
same,Potency,[3],inactive
same,Potency,[7],inactive
COC1CC(=C(c2cccs2)c2cccs2)C[N+](C)(C)C1 (stereo unspecified),Potency,[1],inactive
same,Potency,[2],29.8 µM (active)
same,Potency,[3],inactive
same,Potency,[7],inactive
C#C[C@]1(O)CC[C@H]2[C@@H]3CCC4=CC(=O)CCC4=C3C=C[C@@]21CC,Potency,[10],10.6 µM (active)
same,Potency,[9],13.3 µM (active)
same,Potency,[2],13.3 µM (active)
same,Potency,[3],inactive
same,Potency,[7],inactive
Nc1cccc2ccccc12,Potency,[1],inactive
same,Potency,[3],inactive
same,Potency,[7],inactive
C=CCc1ccc(OC(=O)Cc2ccccc2)c(OC)c1,Potency,[1],inactive
same,Potency,[3],inactive
same,Potency,[7],inactive
C[N+](C)(C)CC1CO1 (stereo unspecified),Potency,[1],inactive
same,Potency,[9],13.7 µM (active)
same,Potency,[3],inactive
same,Potency,[4],inactive
same,Potency,[5],inactive
same,Potency,[6],inactive
same,Potency,[7],inactive
same,Potency,[8],inactive
[Cl-].[Cl-].[Hg+2],Potency,[10],841 nM (active) and 3.84 µM (active) and 193 nM (active)
same,Potency,[9],2.66 µM (active) and 1.92 µM (active) and 386 nM (active)
same,Potency,[2],1.68 µM (active) and 1.36 µM (active) and 217 nM (active)
same,Potency,[3],9.52 µM (active) and 1.54 µM (active) and 9.77 µM (active)
same,Potency,[7],24.8 µM (active) and 54.2 µM (active) and 61.1 µM (active)
c1ccc2c(c1)sc1ccccc12,Potency,[1],inactive
same,Potency,[2],inactive
same,Potency,[3],inactive
same,Potency,[7],inactive
C[C@]12CC[C@H]3[C@@H](CCC4=CC(=O)CC[C@@H]43)[C@@H]1CC[C@@H]2OC(=O)CCc1ccccc1,Potency,[9],inactive
same,Potency,[2],inactive
same,Potency,[3],inactive
same,Potency,[7],inactive
CCCCCCCCCCCCN=C(N)N,"viability change, negative = cytotoxic",[1],-13.6% [at 3.15 µM]
same,Potency,[9],1.89 µM (active)
same,Potency,[2],1.06 µM (active)
same,"viability change, negative = cytotoxic",[7],-10.3% [at 3.79 µM]
CCCCNC(=O)OCC#CI,Potency,[10],3.05 µM (active) and 611 nM (active)
same,Potency,[9],1.36 µM (active) and 1.22 µM (active)
same,Potency,[2],2.72 µM (active) and 969 nM (active)
same,Potency,[3],12.2 µM (active) and 19.5 µM (active)
same,Potency,[7],60.8 µM (active)
CN1CC[C@]23c4c5ccc(O)c4O[C@H]2[C@@H](O)C=C[C@H]3[C@H]1C5,Potency,[1],inactive
same,Potency,[3],inactive
same,Potency,[4],inactive
same,Potency,[6],inactive
same,Potency,[7],inactive
same,Potency,[8],inactive
CN1CC[C@]23c4c5ccc(O)c4O[C@H]2[C@@H](O)CC[C@H]3[C@H]1C5,Potency,[1],inactive
same,Potency,[2],inactive
same,Potency,[3],inactive
same,Potency,[7],inactive
NC(=S)c1c(Cl)cccc1Cl,Potency,[1],inactive
same,Potency,[3],inactive
same,Potency,[7],inactive
